mHTT CaM bind: disrupts binding of mutant huntingtin to calmodulin | P42858 | AlphaScreen His-mHTT/GST-CaM binding, luminescence | inhibition, % at 15 µM | actives 3.6% (n = 190,000) | AID 1671202;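 further: 0% = both proteins with DMSO and 100% = one protein alone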
Target sequence (P42858 whole entry, looked up, stated change not applied): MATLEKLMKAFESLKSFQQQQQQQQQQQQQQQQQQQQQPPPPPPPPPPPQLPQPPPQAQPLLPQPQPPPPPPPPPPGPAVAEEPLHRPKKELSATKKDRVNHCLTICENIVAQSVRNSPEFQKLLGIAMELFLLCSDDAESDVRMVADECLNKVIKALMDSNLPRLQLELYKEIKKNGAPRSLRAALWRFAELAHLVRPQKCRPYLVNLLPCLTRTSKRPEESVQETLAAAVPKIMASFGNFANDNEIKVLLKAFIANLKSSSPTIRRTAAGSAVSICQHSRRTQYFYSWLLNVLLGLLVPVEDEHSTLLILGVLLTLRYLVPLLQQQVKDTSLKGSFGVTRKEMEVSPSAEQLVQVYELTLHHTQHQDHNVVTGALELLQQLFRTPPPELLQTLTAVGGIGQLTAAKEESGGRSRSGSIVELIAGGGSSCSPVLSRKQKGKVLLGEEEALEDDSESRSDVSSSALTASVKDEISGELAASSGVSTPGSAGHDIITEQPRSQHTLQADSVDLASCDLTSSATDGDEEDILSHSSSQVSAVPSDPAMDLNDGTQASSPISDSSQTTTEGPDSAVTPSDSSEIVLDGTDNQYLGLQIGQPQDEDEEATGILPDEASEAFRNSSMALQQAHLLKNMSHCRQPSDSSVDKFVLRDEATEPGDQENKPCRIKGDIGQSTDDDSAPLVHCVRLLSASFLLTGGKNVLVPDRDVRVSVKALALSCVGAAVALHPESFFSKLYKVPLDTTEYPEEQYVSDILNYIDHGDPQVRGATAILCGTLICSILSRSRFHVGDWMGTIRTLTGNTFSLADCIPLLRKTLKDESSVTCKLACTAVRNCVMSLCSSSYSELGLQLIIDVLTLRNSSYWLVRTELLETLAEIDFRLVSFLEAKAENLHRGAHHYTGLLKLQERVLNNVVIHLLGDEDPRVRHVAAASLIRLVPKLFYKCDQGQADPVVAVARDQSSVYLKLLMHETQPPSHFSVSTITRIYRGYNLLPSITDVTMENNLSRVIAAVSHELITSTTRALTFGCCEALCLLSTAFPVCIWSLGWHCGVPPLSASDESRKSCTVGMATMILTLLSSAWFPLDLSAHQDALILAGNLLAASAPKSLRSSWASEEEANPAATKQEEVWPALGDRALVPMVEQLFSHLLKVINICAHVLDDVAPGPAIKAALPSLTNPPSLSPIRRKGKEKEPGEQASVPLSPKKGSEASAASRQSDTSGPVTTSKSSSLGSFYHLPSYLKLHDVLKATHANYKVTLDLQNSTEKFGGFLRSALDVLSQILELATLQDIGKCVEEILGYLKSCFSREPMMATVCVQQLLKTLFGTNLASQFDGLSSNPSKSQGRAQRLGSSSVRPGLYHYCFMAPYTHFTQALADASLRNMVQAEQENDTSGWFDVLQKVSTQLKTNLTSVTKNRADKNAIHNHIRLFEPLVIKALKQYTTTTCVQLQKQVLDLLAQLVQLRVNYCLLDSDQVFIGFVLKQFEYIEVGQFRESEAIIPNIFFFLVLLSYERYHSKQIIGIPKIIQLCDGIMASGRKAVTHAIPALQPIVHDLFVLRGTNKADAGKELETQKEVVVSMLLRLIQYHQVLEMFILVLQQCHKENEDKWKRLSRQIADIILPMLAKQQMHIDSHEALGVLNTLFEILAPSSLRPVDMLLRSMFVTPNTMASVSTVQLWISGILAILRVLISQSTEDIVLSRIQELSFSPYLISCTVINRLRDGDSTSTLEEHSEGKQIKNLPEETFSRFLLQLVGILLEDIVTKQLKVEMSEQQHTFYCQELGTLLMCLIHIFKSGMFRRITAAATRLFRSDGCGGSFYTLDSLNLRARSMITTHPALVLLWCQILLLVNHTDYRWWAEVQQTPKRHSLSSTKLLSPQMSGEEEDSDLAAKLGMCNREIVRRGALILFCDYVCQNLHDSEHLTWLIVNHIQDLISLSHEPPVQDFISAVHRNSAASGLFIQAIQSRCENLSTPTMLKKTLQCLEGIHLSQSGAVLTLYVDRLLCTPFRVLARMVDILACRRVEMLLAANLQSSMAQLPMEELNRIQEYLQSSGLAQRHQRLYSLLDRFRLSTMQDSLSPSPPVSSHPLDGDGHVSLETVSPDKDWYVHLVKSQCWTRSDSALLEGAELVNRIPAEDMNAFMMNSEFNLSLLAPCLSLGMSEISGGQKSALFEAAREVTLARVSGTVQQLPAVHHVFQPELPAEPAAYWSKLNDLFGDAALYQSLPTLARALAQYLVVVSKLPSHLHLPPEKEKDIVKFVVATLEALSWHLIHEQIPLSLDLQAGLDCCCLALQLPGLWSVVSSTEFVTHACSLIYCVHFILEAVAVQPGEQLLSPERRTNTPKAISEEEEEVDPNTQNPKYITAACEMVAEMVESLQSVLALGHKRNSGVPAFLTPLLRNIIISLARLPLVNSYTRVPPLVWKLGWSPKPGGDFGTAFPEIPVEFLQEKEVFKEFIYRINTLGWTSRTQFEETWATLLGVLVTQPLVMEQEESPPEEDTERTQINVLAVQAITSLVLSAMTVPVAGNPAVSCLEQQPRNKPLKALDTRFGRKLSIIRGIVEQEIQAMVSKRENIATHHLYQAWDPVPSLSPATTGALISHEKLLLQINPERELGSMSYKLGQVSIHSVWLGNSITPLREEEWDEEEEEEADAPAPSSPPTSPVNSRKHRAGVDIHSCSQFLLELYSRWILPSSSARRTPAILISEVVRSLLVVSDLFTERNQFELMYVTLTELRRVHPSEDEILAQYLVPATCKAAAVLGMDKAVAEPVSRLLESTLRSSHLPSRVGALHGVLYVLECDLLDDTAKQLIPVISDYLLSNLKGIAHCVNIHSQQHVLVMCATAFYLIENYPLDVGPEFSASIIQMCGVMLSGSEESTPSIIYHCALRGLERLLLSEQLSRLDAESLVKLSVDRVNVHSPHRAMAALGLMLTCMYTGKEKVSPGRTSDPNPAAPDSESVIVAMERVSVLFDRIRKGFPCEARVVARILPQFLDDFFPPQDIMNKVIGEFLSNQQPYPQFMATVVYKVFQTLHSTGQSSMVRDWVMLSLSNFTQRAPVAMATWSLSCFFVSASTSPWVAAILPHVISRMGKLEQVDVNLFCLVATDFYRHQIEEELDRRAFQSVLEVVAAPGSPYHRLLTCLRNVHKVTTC
Pf apPOL block: Pf-apPOL DNA polymerase inhibition | inhibition, % at 10 µM | actives 0.25% (n = 210,000) | Recombinant Pf-apPOL, molecular beacon fluorescence, 1.5 h
Starred values were filed as active, the others as inactive; · = no result shown. Shown are actives, neighbours in structure and some others; about 3.5% of the full set was active somewhere. No stated cut-off is given here; in the data, active means inhibition above about 50%; inactive means the rest.

SMILES	mHTT CaM bind	Pf apPOL block
CCOc1ccc(N(C)c2ccc(/C=C3/C(=O)N(c4ccccc4)N=C3C)cc2)cc1	5	2
CC(=O)N1CCc2cc(C(=O)N3CCCCCC3)ccc21	3	0
COc1ccc(Cl)cc1NC(=O)c1c(NCc2cccnc2)sc2c1CCC(C)C2 (stereo unspecified)	78*	-19
Cc1ccnc(N2CCCC(C(=O)N3CCN(c4cccc(C(F)(F)F)c4)CC3)C2)n1 (stereo unspecified)	78*	2
COc1ccc(NC(=O)N2CCc3c(c(COc4ccc(F)cc4)nn3C)C2)cc1F	35	-3
COc1ccccc1OCC(O)CN1CCN(c2ccc(F)cc2)CC1 (stereo unspecified)	-14	-10
COc1ccc(Nc2c([N+](=O)[O-])cc([N+](=O)[O-])c3cccnc23)cc1	14	-4
CSc1nc2ccccc2n1CC(=O)Nc1ccc(F)cc1	-1	-1
O=C1CC(c2ccccc2)CC2=C1C(c1ccc(F)cc1)Nc1ccccc1N2 (stereo unspecified)	11	-13
Cc1ccc(-c2nc3sccn3c2NC(=O)c2ccc(Cl)cc2)cc1	58*	-4
Cc1cc(O)c(C(=O)C=CN(C)C)c(=O)o1	·	-1
Cc1cc(C(=O)Nc2ccccc2)c(C)o1	5	-9
O=C(CN1C(=O)S/C(=C\c2c(Cl)cccc2Cl)C1=O)Nc1cc([N+](=O)[O-])ccc1O	61*	-19
CC(C)NC(=O)N1CCCC(c2cccc(C(=O)NCc3ccc(C(F)(F)F)cc3)c2)C1 (stereo unspecified)	6	-1
COc1cc2c(cc1OC)C(COc1cccc(C(F)(F)F)c1)N(C(=O)C1CC1)CC2 (stereo unspecified)	95*	-6
CC1CCCCC1N1C(=O)c2ccccc2C1C(=O)NC1CCCCC1 (stereo unspecified)	52*	-3
COc1ccc(OCCSc2nc3ccc(Br)cc3[nH]2)cc1	0	-3
COc1nccnc1NC1CCN(C(=O)c2cccs2)CC1	3	0
O=C(C1CCCN(c2nccnc2Sc2ccccc2)C1)N1CCCCCC1 (stereo unspecified)	34	-2
Cn1nc(C(=O)NCc2ccccc2)c2c1CCN(C(=O)CC1CCCC1)C2	71*	-3
Cc1ccc([C@H]2C[C@H](n3cc(-c4ccc(F)cc4)nn3)[C@@H](O)CN2C(=O)C2CCCCC2)cc1	19	-2
O=[N+]([O-])c1cc(Cl)ccc1Sc1ccccc1	·	7
CCC(=O)N1CCc2c(c(C(=O)NCc3ccc(Cl)cc3)nn2C)C1	81*	-8
COc1ccc(OCc2nc3ccccc3n2Cc2ccccc2)cc1	18	-1
N=C1S/C(=C\c2ccc(O)cc2)C(=O)N1c1ccc(F)cc1	10	-5
SMILES	mHTT CaM bind	Pf apPOL block
CCOc1cc(/C=C/c2ccc3cccc(O)c3n2)ccc1O	48	-7
Cc1nn(S(=O)(=O)c2ccccc2[N+](=O)[O-])c(C)c1Sc1ccccc1	0	-9
COc1ccc(S(=O)(=O)N2CCN(c3ccc(N4CCCC4)nn3)CC2)cc1Cl	72*	-3
COCc1cc(C(C)(C)C)c(O)c(O)c1C(C)(C)C	62*	-2
COc1cc(OC)c(NC(=O)c2cccnc2)cc1Cl	-2	-5
CCc1c(C)c(C#N)c2nc3ccccc3n2c1NCCC(C)C	-14	-2
Cc1ccc(C(=O)N2CCC3(CC2)NC(=O)N(Cc2ccc(Cl)cc2)C3=O)cc1F	10	1
O=C(Cc1noc2ccccc12)N1CCN(c2ccc3nncn3n2)CC1	-2	-5
CCCN(CCC)C(=O)C[n+]1ccc(C(N)=O)cc1	-1	-8
CCCCOc1ccc(Nc2cc(C)nc3ccc(OC)cc23)cc1	61*	-10
CC1C(=O)N(Cc2cn(Cc3ccco3)nn2)CCS(=O)(=O)N1Cc1ccc(-c2cccnc2)cc1 (stereo unspecified)	7	-3
Cc1ccc(Nc2c([N+](=O)[O-])cc([N+](=O)[O-])c3cccnc23)cc1	51*	-2
Nc1nc(-c2ccc(Cl)c(Cl)c2)cs1	19	0
Cc1cc(C2CC(C(=O)NCc3cccnc3)CN(C(=O)NC(C)C)C2)ccc1F (stereo unspecified)	67*	0
O=C(c1ccccn1)N1CCCC2(C1)Nc1ccccc1NC2=NC1CCCC1 (stereo unspecified)	24	0
Cc1cccc(-n2ccnc2SCC(=O)Nc2cccc(C(F)(F)F)c2)c1	49	-5
CCCCCNC(=O)C1CCN(c2ncccc2-c2nc(-c3ccccc3)no2)CC1	1	2
COC(=O)c1ccc(OCC2c3cc(OC)c(OC)cc3CCN2C(=O)c2ccc(OC)cc2)cc1 (stereo unspecified)	47	-4
Cc1cccc(-c2noc(C3CCCN3C(=O)c3cnccn3)n2)c1 (stereo unspecified)	2	-8
COc1ccc(C(=O)Nc2ccc(I)cc2Cl)cc1	-7	2
CN(CCCNC(=O)C1CCN(c2ccc(N3CCCCC3)nn2)CC1)c1ccccc1	54*	-9
CCN(CC)C(=O)CN1C(=O)C(=O)c2cc(Br)ccc21	97*	·
Cc1occc1C(=O)NCc1cccs1	0	-5
OC/C=C/C=C/c1ccc(F)cc1	72*	3
CCOc1ccc(/C=C2/C(=O)ON=C2C)cc1Br	48	0
SMILES	mHTT CaM bind	Pf apPOL block
O=C(NC(NCC1CCCO1)C(Cl)(Cl)Cl)c1ccco1 (stereo unspecified)	-1	97*
O=C(Oc1ccc2c(c1)OC(=CC1=Cc3ccccc3OC1)C2=O)c1cccs1	79*	-2
O=C1N=c2ccccc2=C1c1sc(Nc2cccc(O)c2)nc1O	61*	-1
COC(=O)c1cccc(NC(=O)N2CCC3(CC2)Nc2cc(F)ccc2-n2cccc23)c1	53*	-3
O=C1NC(c2ccc(-c3ccc(F)cc3)o2)Nc2sc3c(c21)CCCC3 (stereo unspecified)	63*	19
O=S1(=O)C=C(Sc2cccc3cccnc23)c2ccccc21	68*	6
COc1ccc(NC(=O)c2ccc(-c3ccc([N+](=O)[O-])cc3OC)o2)cc1Cl	42	-7
CC1CCC(C(=O)NC2CCc3[nH]c4ccc(Br)cc4c3C2)CC1 (stereo unspecified)	97*	-6
Cc1ccc2[nH]c3c(c2c1)CC(NC(=O)Cc1ccccc1C)CC3 (stereo unspecified)	42	3
O=[N+]([O-])c1ccccc1C1Nc2ccc(Br)cc2C2C=CCC21 (stereo unspecified)	57*	-25
Cc1nc2c(C(=O)O)cnn2c(C)c1Cc1ccccc1	4	-20
Cc1[nH]n2c(=O)cc(-c3ccccc3)nc2c1-c1ccccc1	11	-5
O=[N+]([O-])c1ccc(CNc2ccc(Cl)cc2)s1	39	1
Cc1cc2c(cc1C)NC(c1c(F)cccc1Cl)C1=C(CC(C)(C)CC1=O)N2 (stereo unspecified)	16	4
COc1ccc(C(=O)N2CCc3cc(OC)c(OC)cc3C2)cc1OC	-3	-5
Brc1csc(CN2CCc3nc(Nc4ccccc4)ncc3C2)c1	0	1
O=C(O)C1CC=CCC1C(=O)N1CCCc2ccccc21 (stereo unspecified)	-2	0
O=C(Cc1ccccc1Cl)N1CCC2(C1)C(=O)Nc1ccccc12 (stereo unspecified)	1	-6
O=C1C=CC(=NS(=O)(=O)c2cccc(C(=O)O)c2)C=C1	58*	59*
CCOC(=O)CNC(=O)C1(C)CCC(=O)N1Cc1cccc(Cl)c1 (stereo unspecified)	-1	-1
CCCC(=O)N1CCCC(c2ccnc(Nc3ccc(C)cc3)n2)C1 (stereo unspecified)	3	-2

Screens as filed in PubChem.
